PubChem BioAssay (Tox21)
Records with an inconclusive call do not appear. Active and inactive are the calls of the source. Unless noted, calls follow the shape of the dose curve; as a rule, active = well fitted curve in the direction sought with a large enough effect in the repeat runs; inconclusive = weak or mixed curves; inactive = no such curve, though single readings can be large; an effect the other way counts as inactive or inconclusive.

Key:
[1] = qHTS assay for small molecule agonists of the p53 signaling pathway (AID 651631; calls by dose curve; also: nearly all actives have a fitted effect of over 15% in size)
Procedure, shortened: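 Beta-lactamase reporter activity under p53 response elements was quantified in HCT-116 cells by FRET fluorescence, following 16 h incubation with test compounds at 37 °C and 2 h substrate development at room temperature.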

[2] = qHTS assay for small molecules that induce genotoxicity in human embryonic kidney cells expressing luciferase-tagged ATAD5 (AID 651632); also: nearly all actives have a fitted effect of over 15% in size
Procedure, shortened: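 ATAD5-luc HEK293T, 2,000 cells/well; cpd or DMSO pin-transferred; 16 hr, 37C/5% CO2; Amplite 30 min RT; luminescence.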

[3] = qHTS assay for small molecule agonists of the p53 signaling pathway - cell viability (AID 651633; calls by dose curve;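 also: p53RE-bla HCT reporter cells with a stable beta-lactamase p53 reporter; series mostly up to about 83 µM; nearly all actives have a fitted effect of over 30% in size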)
Procedure, shortened: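 Viability counter-read: CellTiter-Glo luminescence (30 min, room temperature) in the same p53RE-bla plates. These plates had been exposed to compounds for 16 h at 37 C.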

[4] = qHTS assay for small molecule disruptors of the mitochondrial membrane potential - cell viability (AID 720634; calls by dose curve;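 also: human HepG2 liver cancer cells; series mostly up to about 83 µM; nearly all actives have a fitted effect of over 20% in size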)
Procedure, shortened: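 Cells: HepG2, 2,000/well, attached overnight. Compound 1 hr, 37 C/5% CO2. +m-MPI dye, +CellTiter-Glo 30 min RT. Readout: luminescence (ATP).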

[5] = qHTS assay to test for compound auto fluorescence at 590 nm (red) in HepG2 cells (AID 720674)
Procedure, shortened: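 We screened compounds on adherent HepG2 cells, incubating them for an hour at 37 C in 5% CO2 before reading emission at 590 nm under 540 nm excitation; values reflect equivalence to Rose Bengal sodium fluorescence.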

[6] = qHTS assay to test for compound auto fluorescence at 460 nm (blue) in HEK293 cells (AID 720678)
Procedure, shortened: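 Blue-channel (Ex/Em 405/460 nm) intensity measured in HEK293 cultures after overnight compound exposure at 37C; signal expressed relative to triamterene. Cells plated 2,000 per well in 10% dialyzed FBS medium and allowed 4-5 hr to attach.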

[7] = qHTS assay to test for compound auto fluorescence at 590 nm (red) in HEK293 cells (AID 720679)
Procedure, shortened: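 Red-channel autofluorescence (Ex/Em 540/590 nm; Rose Bengal sodium reference) was measured after overnight 37C, 5% CO2 exposure of attached HEK293 cells, 2,000 per well in medium with 10% dialyzed FBS.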

[8] = qHTS assay for small molecule disruptors of the mitochondrial membrane potential (AID 720635)
Procedure, shortened: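 Mitochondrial membrane potential tracked with Mito-MPS dye, red aggregates (ex 540/em 590 nm) against green monomers (ex 490/em 535 nm). Compound treatment 1 hr at 37C, dye 30 min in HepG2.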

[9] = qHTS assay to test for compound auto fluorescence at 535 nm (green) in HepG2 cells (AID 720675)
[10] = qHTS assay for small molecules that induce genotoxicity in human embryonic kidney cells expressing luciferase-tagged ATAD5 - cell viability (AID 651634; calls by dose curve; also: nearly all actives have a fitted effect of over 25% in size)
Procedure, shortened: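 Fluorescence from CellTiter-Fluor, reporting protease activity within live cells, served as the viability read-out. HEK293T cells carrying luciferase-tagged ATAD5 had been treated with compound for 15.5 hr at 37C.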

Measured: Potency

Cc1ccc(=O)n(-c2ccccc2)c1
not listed: [8] | [9] | [10]
inactive: all other assays above

CCCCCSCCCCC
not listed: [10]
inactive: all other assays above

NCCCNCCSP(=O)(O)O
not listed: [1]
inactive: all other assays above

O=C(O)Cc1ccc(CCNS(=O)(=O)c2ccc(Cl)cc2)cc1
not listed: [8] | [10]
inactive: all other assays above

CC(=O)OCC(=O)[C@@]1(O)CCC2C3CCC4=CC(=O)CC[C@]4(C)C3[C@@H](O)C[C@@]21C (some centres undefined)
not listed: [1]
inactive: all other assays above

CCN(Cc1ccncc1)C(=O)C(CO)c1ccccc1 (centres undefined)
not listed: [2]
inactive: all other assays above

CCn1nc(C(=O)O)c(=O)c2cc3c(cc21)OCO3
not listed: [8] | [10]
inactive: all other assays above

CC(C)(CC(=O)O)C(=O)O
not listed: [9] | [10]
inactive: all other assays above

NC(=O)c1cn(Cc2c(F)cccc2F)nn1
not listed: [1]
inactive: all other assays above

CCOC(=O)c1cccc(N)c1
not listed: [10]
inactive: all other assays above

Cc1cccc(C)c1NC(=O)C(C)N (centres undefined)
not listed: [10]
inactive: all other assays above

C=CCOCC(CC)(CO)COCC=C
not listed: [10]
inactive: all other assays above

Cc1ccc(C#N)cc1
not listed: [1] | [8]
inactive: all other assays above

CC(C)NC(=O)NC(C)C
not listed: [1] | [8]
inactive: all other assays above
